Results on 40 molecules are retold here after PubChem BioAssay (EPA / NIEHS).

The source made the active and inactive calls. The calls were made as follows: active = hit-call score of the fitted dose curve at least 0.9, where 1 is the maximum; inactive = score below 0.9.

The assay in a line: ATG_GRE_CIS: Attagene CIS-FACTORIAL HepG2 Assay for human Glucocorticoid Response Elements (GRE) (AID 2282947). The note with it: HepG2 GRE cis-reporter, Attagene multiplex mRNA; actives raise or lower the signal. As for the experimental part: ATG_CIS is a cell-based, multiplexed-readout assay that uses HepG2, a human liver cell line, with measurements taken at 24 hours after chemical dosing in a 24-well plate.ATG_GRE_CIS is one of 52 assay component(s) measured or calculated from the ATG_CIS assay. It is designed to make measurements of mRNA induction, a form of inducible reporter, as detected with fluorescence intensity signals by Reverse transcription polymerase chain reaction (RT-PCR) and Capillary electrophoresis technology.Data from the assay component ATG_GRE_CIS was analyzed into 1 assay endpoint. This assay endpoint, ATG_GRE_CIS, was analyzed with bidirectional fitting relative to DMSO as the negative control and baseline of activity. Using a type of inducible reporter, measures of mRNA for gain or loss-of-signal activity can be used to understand the reporter gene at the transcription factor-level as they relate to the gene NR3C1. Furthermore, this assay endpoint can be referred to as a primary readout, because this assay has produced multiple assay endpoints where this one serves a reporter gene function. To generalize the intended target to other relatable targets, this assay endpoint is annotated to the nuclear receptor intended target family, where the subfamily is steroidal.
Human liver HepG2 cells are transiently transfected with multiple reporter transcription units (MRTUs) in 6-well plates using FuGene 6 reagent (Roche; 3 ml FuGene/1 mg DNA). The MRTU constructs are regulated by a cis-regulating element (promoter). […] A major difference between the CIS and TRANS system is that in CIS activities of endogenous TFs are measured, whereas the TRANS assay evaluates changes in activities of exogenous, chimeric NR-Gal4 proteins. […] At the end of 24 hour incubation, total RNA was isolated using TriZol reagent (Invitrogen). The isolated RNA is then reverse-transcribed using oligo(dT) primer and Mo-MLV reverse transcriptase (Invitrogen) with DNAse I (Ambion) treatment for 30 min. The one-tenth of the produced cDNA was amplified by PCR using Taq DNA polymerase (Invitrogen) and two reporter sequence-specific primers. The PCR products were fluorescently labeled by primer extension with 6-arboxyfluorescein (6-FAM) 5'-labeled reporter sequence-specific primer (2 min at 95 C, 20 s at 68 C and 10 min at 72 C) and these products were digested with 5U of HpaI (New England Biolabs) for 2h at 37 C. The fragments were purified using Qiaquick PCR columns (Qiagen), analyzed on an ABI 3130xL genetic analyzer (Applied Biosystems) with peak positions identified by using a set of X-rhodamine (ROX)-labeled MapMarker1000 molecular weight standards (BioVentures). The raw capillary electrophoresis data was processed using Attagraph software (Attagene).
Turning to `O=P(O)(O)OCCC(F)(F)C(F)(F)C(F)(F)C(F)(F)C(F)(F)C(F)(F)F`, the result was inactive.
`Oc1ccc(Nc2ccccc2)cc1`: the call was inactive.
In the case of `CO[Si](OC)(c1ccccc1)c1ccccc1` it was “inactive”.
Regarding `COC(OC(C)=O)c1ccccc1` (stereo not given), the call was inactive.
As for `FC(F)(F)C(F)(F)C(F)(F)C(F)(F)C(F)(F)C(F)(F)C(F)(F)Br`, the molecule was classed as inactive.
In the case of `OCC(F)(F)C(F)(F)C(F)(F)C(F)(F)C(F)(F)C(F)F` it was “inactive”.
`C=C(C)C(=O)OCCC(F)(F)C(F)(F)C(F)(F)C(F)(F)C(F)(C(F)(F)F)C(F)(F)F`: the outcome was inactive.
As for `O=C(O)C(F)(F)C(F)(F)C(F)F`, the call was inactive.
As for `FC(F)(F)C(F)(F)C(F)(F)C(F)(F)C(F)(F)C(F)(F)C(F)(F)C(F)(F)CCS`, the molecule was classed as inactive.
As to `O=C(O)C(F)(F)C(F)(F)F`, the outcome was inactive.
In the case of `CCCCCCCOC(=O)c1ccccc1C(=O)OCCCCCCC` it was “inactive”; in that of `CCc1c(Br)c(Br)c(Br)c(Br)c1Br`, “inactive”.
Take `c1ccc(B(c2ccccc2)c2ccccc2)cc1`: the call was inactive.
Consider `CC/C=C\CCOC(C)=O`, for which the result was inactive.
As to `O=C(O)C(F)(OC(F)(F)C(F)(OC(F)(F)C(F)(F)C(F)(F)F)C(F)(F)F)C(F)(F)F` (stereo not given), the outcome was inactive.
The value for `CS(C)(=O)=O` was “inactive”; that for `Cc1ccc(S(=O)(=O)OCC(F)(F)C(F)(F)C(F)(F)C(F)(F)C(F)(F)C(F)F)cc1` was “inactive”.
As for `CNC(=S)NC`, the molecule was classed as inactive.
Regarding `FC(F)(F)C(F)(F)C(F)(F)C(F)(F)CCI`, the outcome was inactive.
Consider `CC/C=C\CCOC(=O)c1ccccc1`, for which the call was inactive.
With `O=C(O)C(F)(OC(F)(F)C(F)(OC(F)(F)C(F)(OC(F)(F)C(F)(F)C(F)(F)F)C(F)(F)F)C(F)(F)F)C(F)(F)F` (stereo not given), the call was inactive.
Regarding `O=C(CC(=O)C(F)(F)C(F)(F)F)C(F)(F)F`, the molecule was classed as inactive.
As to `C=CC(F)(F)C(F)(F)C(F)(F)C(F)(F)C(F)(F)C(F)(F)C(F)(F)C(F)(F)F`, the result was inactive.
Regarding `O=C(O)C(F)(F)C(F)(F)C(F)(F)C(F)(F)C(F)(F)C(F)(F)C(F)(F)C(F)(F)C(F)(F)C(F)(F)C(F)(F)C(F)(F)F`, the molecule was classed as inactive.
In the case of `O=C(O)C(F)(F)C(F)(F)OC(F)(F)F` it was “inactive”; in that of `CC(C)(C)C(=O)CC(=O)C(F)(F)C(F)(F)C(F)(F)F`, “inactive”; in that of `CCN(Cc1cccc(S(=O)(=O)O)c1)c1ccc(C(=C2C=CC(=[N+](CC)Cc3cccc(S(=O)(=O)O)c3)C=C2)c2ccc(O)cc2S(=O)(=O)[O-])cc1`, “inactive”.
The value for `OCC(F)(F)C(F)(F)C(F)(F)F` was “inactive”; that for `FC(F)(I)C(F)(F)C(F)(F)C(F)(F)I` was “inactive”; that for `Cc1ccc(S(=O)(=O)NCl)cc1` was “inactive”.
As to `N=C(N)C(F)(F)C(F)(F)C(F)(F)C(F)(F)C(F)(F)C(F)(F)C(F)(F)F`, the molecule was classed as inactive.
Take `O=C(C=Cc1ccccc1)OCC=Cc1ccccc1`: the result was inactive.
On to `CC(Cc1ccc(O)c(O)c1)C(C)Cc1ccc(O)c(O)c1` (stereo not given), for which the molecule was called inactive.
Consider `OCC(F)(F)C(F)(F)C(F)(F)C(F)(F)C(F)(F)C(F)(F)F`, for which the molecule was classed as inactive.
`CC(=O)Nc1ccc(N=Nc2cc(C)ccc2O)cc1`: the result was inactive.
As to `O[Si](c1ccccc1)(c1ccccc1)c1ccccc1`, the call was inactive.
`O=C(O)C=C(C(F)(F)F)C(F)(F)F`: the outcome was inactive.
In the case of `FC(F)(F)C(F)(F)C(F)(F)C(F)(F)C(F)(F)CCI`, the molecule was classed as inactive.
`FC1CC(F)(F)C(F)(F)C1(F)F` (stereo not given): the molecule was classed as inactive.
As for `O=C(O)C(F)(F)C(F)(F)C(F)(F)C(F)(F)C(F)(F)C(F)(F)C(F)(F)C(F)(F)Cl`, the call was inactive.
